Hits are enriched below; roughly 7.3% of the tested compounds scored in any of these assays.
Tau FP inhib – tau fibrillization inhibition (FP); AID 1468; Potency, µM (series often up to 57.7 µM), for the others: at the top dose activity, negative = inhibition, actives largely listed as inhibitors; P10636; 280,000 compounds, 0.39% hits; K18 P301L tau heparin fibrillization, Alexa594 FP, 6 h; also: nearly all actives have a fitted effect of over 55% in size
Target sequence (P10636 561-689 P618L limits assumed): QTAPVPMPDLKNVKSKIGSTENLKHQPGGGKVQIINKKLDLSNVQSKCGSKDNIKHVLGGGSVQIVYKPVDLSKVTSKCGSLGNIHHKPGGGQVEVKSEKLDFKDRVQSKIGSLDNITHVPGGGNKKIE
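Recombinant K18 P301L […], labeled with Alexa 594 at 0.24 uM over 15 uM unlabeled; heparin inducer 20 uM final; 37 C, 6 hr; FP endpoint.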
RORgamma inh – ROR gamma (mouse) transcription inhibition; P51450; Drosophila S2 Gal4-RORgamma UAS-luciferase reporter, 20 h; Potency, µM (highest dose often 53.6 µM), for the others: at the highest dose activity change, negative = inhibition, actives largely listed as inhibitors; 310,000 compounds, 5.4% hits; also: nearly all actives have a fitted effect of over 60% in size
Target sequence (P51450 whole entry, looked up, the tested form may be a part): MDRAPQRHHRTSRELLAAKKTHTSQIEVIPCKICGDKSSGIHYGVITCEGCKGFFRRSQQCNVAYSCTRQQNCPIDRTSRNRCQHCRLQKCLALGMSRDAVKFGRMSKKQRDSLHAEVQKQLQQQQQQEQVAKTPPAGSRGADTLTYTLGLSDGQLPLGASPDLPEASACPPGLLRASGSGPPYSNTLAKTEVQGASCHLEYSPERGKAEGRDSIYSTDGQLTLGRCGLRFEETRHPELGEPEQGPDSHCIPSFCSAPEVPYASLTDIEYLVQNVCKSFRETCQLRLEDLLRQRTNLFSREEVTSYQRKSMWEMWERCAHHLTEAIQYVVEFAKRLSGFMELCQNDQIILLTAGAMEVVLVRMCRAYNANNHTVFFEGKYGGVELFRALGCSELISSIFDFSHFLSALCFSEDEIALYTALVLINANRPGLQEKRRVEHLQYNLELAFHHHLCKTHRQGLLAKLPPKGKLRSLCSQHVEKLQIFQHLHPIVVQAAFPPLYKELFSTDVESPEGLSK
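Compounds are pin-transferred onto Drosophila Schneider cells expressing a copper-inducible Gal4–ROR gamma transactivation domain fusion. After 1 hr, copper sulfate is added to 700 uM final; luciferase is read 20 hr later.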
VP16 counter – inhibits Gal4-VP16 luciferase reporter, ROR gamma counter-screen; AID 2546; Potency, µM (doses to about 53.6 µM), inactives show top-dose activity, negative = inhibition, hits mostly inhibitors; 310,000 compounds, 3.5% hits; Drosophila S2 Gal4-VP16 UAS-luciferase, luminescence, 20 h;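 also: Gal4-VP16 expression switched on by copper sulfate through the metallothionein promoter; nearly all actives have a fitted effect of over 50% in size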
Tau fluor cs – counter-screen for tau fibril formation inhibitors. tau K18 P301L Alexa594 fluorescence, heparin fibrillization. Potency, µM (series often up to 57.7 µM), inactives show at the highest dose activity change, negative = decrease. 280,000 compounds, 0.93% hits; also: nearly all actives have a fitted effect of over 55% in size
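Human tau K18 P301L (15 uM unlabeled, 0.24 uM Alexa 594-labeled) in 100 mM sodium acetate pH 7 with 20 uM heparin, 6 hr at 37 C. ThT 30 uM added, 1 hr ambient; Alexa 594 FP and total fluorescence read at 555/632 nm.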
Tau ThT inhib – blocks human tau fibril formation measured by thioflavin T; recombinant tau K18 P301L (four-repeat tau fragment), heparin-induced fibrillization, ThT fluorescence; Potency, µM (highest dose often 57.4 µM), for inactives: at the top dose activity, negative = inhibition, most hits filed as inhibitors; 270,000 compounds, 2.1% hits; also: nearly all actives have a fitted effect of over 55% in size
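Aggregation was driven by heparin (20 uM final) acting on recombinant tau […] bearing P301L in 100 mM sodium acetate pH 7; fibrils were detected with Thioflavin T.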
Active calls of the source: *; [ ] = dose if it differs, or a comment. Calls follow the shape of the dose curve; as a rule, active = well fitted curve in the direction sought with a large enough effect; inconclusive = small, poorly fitted or top-dose-only effect, or another doubt; inactive = no such curve, though single readings can be large; an effect the other way counts as inactive or inconclusive. % is scaled to controls: 0 for no effect and ±100 for the full control effect; potency is read from the fitted curve at half-maximal effect.

What do the screens show for `COc1ccccc1-c1cn[nH]c1-c1ccc(OCc2ccc(F)cc2)cc1O`?
Tau FP inhib: inconclusive; RORgamma inh: 7.94µM*; VP16 counter: inconclusive; Tau fluor cs: 10µM*[quencher]; Tau ThT inhib: -10.3%

How did C=CCC(CC=C)(NC(=O)c1ccccc1)c1ccccc1 do in these assays?
Tau FP inhib: 0.0%; RORgamma inh: -14.7%; VP16 counter: 17.8µM*; Tau fluor cs: 2.4%; Tau ThT inhib: 1.9%

Results for Cc1cccc(C(=O)NC(C(=O)Nc2nc(-c3ccccn3)cs2)C(C)C)c1 (configuration not stated) ?
Tau FP inhib: -4.2%; RORgamma inh: 7.94µM*; VP16 counter: inconclusive; Tau fluor cs: -8.6%; Tau ThT inhib: -4.8%

Results for O=C(CSc1nc(-c2ccccc2)c(-c2ccccc2)[nH]1)Nc1ccc2c(c1)OCO2 ?
Tau FP inhib: 5.5%; RORgamma inh: inconclusive; VP16 counter: inconclusive; Tau fluor cs: inconclusive; Tau ThT inhib: -6.1%

How did CCCC(=O)O[C@]1(C(=O)COC(C)=O)CC[C@H]2C3C[C@H](F)C4=CC(=O)C=CC4(C)[C@@]3(F)[C@@H](O)CC21C (some centres not stated) do in these assays?
RORgamma inh: -25.1%; VP16 counter: 1.0%

What do the screens show for `O=C1NC(=Nc2ccccc2)/C(=C/c2ccco2)S1`?
Tau FP inhib: -9.1%; RORgamma inh: inconclusive; VP16 counter: 2.8%; Tau fluor cs: inconclusive; Tau ThT inhib: 22.4µM*

How did COc1cc2cc(CN(CCc3cccc(C)c3)C(=S)NCCCN3CCOCC3)c(=O)[nH]c2cc1OC do in these assays?
Tau FP inhib: -4.0%; RORgamma inh: 7.08µM*; VP16 counter: inconclusive; Tau fluor cs: -21.6%; Tau ThT inhib: -5.8%

How did O=C(Cc1cccc(C(F)(F)F)c1)N1CCCC1 do in these assays?
RORgamma inh: -14.7%; VP16 counter: -0.4%

How did Cc1ccc(S(=O)(=O)c2nnn3c2nc(NCc2ccccc2Cl)c2sccc23)cc1 do in these assays?
Tau FP inhib: inconclusive; Tau fluor cs: -13.8%; Tau ThT inhib: 9.7%

Results for O=C1/C(=C/c2ccc(N3CCOCC3)o2)SC(=Nc2ccccc2)N1CCc1c[nH]c2ccccc12 ?
Tau FP inhib: inconclusive; RORgamma inh: 3.16µM*; VP16 counter: 5.01µM*; Tau fluor cs: inconclusive; Tau ThT inhib: 14.1µM*

Results for Cc1ccc(C(=O)Cn2c3c(sc2=N)CCCC3)cc1 ?
Tau FP inhib: -11.9%; RORgamma inh: 0.794µM*; VP16 counter: inconclusive; Tau fluor cs: -18.6%; Tau ThT inhib: inconclusive

How did Cc1cc(O)c(C(C)C)cc1NC(=O)Nc1cccc2ccccc12 do in these assays?
Tau FP inhib: 18.4%; RORgamma inh: 24.5%; VP16 counter: 0.2%; Tau fluor cs: 25.1µM*[quencher]; Tau ThT inhib: inconclusive

Results for CCOC(=O)c1ccccc1NC(=O)c1cc2ccccc2o1 ?
RORgamma inh: 4.8%; VP16 counter: -6.7%

Results for CC(=O)NCc1ccc(S(=O)(=O)NC(C(=O)O)C(C)C)cc1 (configuration not stated) ?
Tau FP inhib: inconclusive; RORgamma inh: 8.9%; VP16 counter: -2.2%; Tau fluor cs: -10.4%; Tau ThT inhib: 25.1µM*

Results for COc1cc(CNCc2ccccn2)ccc1OCc1c(Cl)cccc1Cl ?
Tau FP inhib: -2.8%; RORgamma inh: 14.1µM*; VP16 counter: 20µM*; Tau fluor cs: -13.5%; Tau ThT inhib: -10.9%

What do the screens show for `COC(=O)C1=C(C)N(Cc2ccccc2)C(=NCCCCO)N[C@H]1CCc1ccccc1`?
RORgamma inh: -2.4%; VP16 counter: -1.9%

How did C=CCn1c(C)nc2ccccc2c1=O do in these assays?
Tau FP inhib: -6.8%; RORgamma inh: -0.2%; VP16 counter: -8.3%; Tau fluor cs: -7.3%; Tau ThT inhib: -0.7%

What do the screens show for `Fc1ccccc1NC(=S)NCc1ccc(Cl)cc1`?
RORgamma inh: 11.2µM*; VP16 counter: inconclusive

How did CCOC(=O)c1cnn(-c2ccccn2)c1N do in these assays?
Tau FP inhib: -2.6%; RORgamma inh: 32.2%; VP16 counter: -2.0%; Tau fluor cs: 1.7%; Tau ThT inhib: -13.3%

What do the screens show for `O=C(Nc1ccc(Cl)cc1)Nc1nnc(CSCc2ccccc2Cl)s1`?
Tau FP inhib: inconclusive; RORgamma inh: 17.0%; VP16 counter: -21.3%; Tau fluor cs: 1.6%; Tau ThT inhib: inconclusive

How did O=C(OCn1ncc(Cl)c(Cl)c1=O)c1ccc(C(F)(F)F)cc1 do in these assays?
Tau FP inhib: -13.2%; RORgamma inh: inconclusive; VP16 counter: 7.08µM*; Tau fluor cs: -12.2%; Tau ThT inhib: 31.6µM*

How did O=C(N/N=C1/CCc2ccccc21)C1CC1 do in these assays?
Tau FP inhib: inconclusive; RORgamma inh: 7.6%; VP16 counter: 4.2%; Tau fluor cs: -14.5%; Tau ThT inhib: -9.3%

What do the screens show for `CCC1S/C(=N/N=C/c2cccs2)NC1=O` (configuration not stated)?
Tau FP inhib: 1.6%; RORgamma inh: 0.794µM*; VP16 counter: 3.98µM*; Tau fluor cs: -6.5%; Tau ThT inhib: -16.2%

Results for O=C(Nc1ccc(Cl)cc1)c1ccc(Br)cc1F ?
Tau FP inhib: -8.4%; RORgamma inh: 1.5%; VP16 counter: -10.4%; Tau fluor cs: -8.2%; Tau ThT inhib: -13.9%

How did COc1cc(O)c2c(c1)OC(C)(C)CC2=O do in these assays?
Tau FP inhib: -5.5%; RORgamma inh: 6.8%; VP16 counter: 15.1%; Tau fluor cs: -3.6%; Tau ThT inhib: 3.8%

What do the screens show for `CC(C)CCOc1ccc(C(=O)NCC(c2ccco2)N(C)C)cc1` (configuration not stated)?
RORgamma inh: 42.4%; VP16 counter: 21.4%

What do the screens show for `Cc1ccc(C(=O)NC(=S)NCC2CCCO2)cc1[N+](=O)[O-]` (configuration not stated)?
Tau FP inhib: 1.7%; RORgamma inh: 7.08µM*; VP16 counter: inconclusive; Tau fluor cs: -5.4%; Tau ThT inhib: -0.8%

What do the screens show for `O=c1c(S(=O)(=O)c2ccccc2)cn(Cc2ccc(F)cc2)c2cc(N3CCCCC3)c(F)cc12`?
Tau FP inhib: -7.2%; Tau fluor cs: -0.7%; Tau ThT inhib: 3.0%

What do the screens show for `CCCNC(=S)Nc1ccc(Oc2ccccc2)cc1`?
Tau FP inhib: -0.1%; RORgamma inh: 12.6µM*; VP16 counter: 11.2µM*; Tau fluor cs: inconclusive; Tau ThT inhib: inconclusive

How did Nc1c(S(=O)(=O)c2cccc(Cl)c2)c2nc3ccccc3nc2n1/N=C/c1ccc(O)c(O)c1 do in these assays?
Tau FP inhib: inconclusive; RORgamma inh: -30.7%; VP16 counter: inconclusive; Tau fluor cs: 5.62µM*[quencher]; Tau ThT inhib: inconclusive

What do the screens show for `Cc1ccc(C(=O)N/N=C\C=C\c2ccc(Br)cc2)cn1`?
Tau FP inhib: -4.6%; RORgamma inh: 0.562µM*; VP16 counter: 2.24µM*; Tau fluor cs: -8.3%; Tau ThT inhib: -21.1%
